Results: PubChem BioAssay AID1159580 (chemical genetic matrix, 2015)
Values joined by “and” are separate entries in the source; they are usually repeats but may differ in a detail not shown here. Identical values can stand only once. The campaign covered roughly 5,500 compounds. About 2,000 (36%) were called active. About 18% were inconclusive and are not listed. Cut-off read from the data, not from the text of the source: active = normalized growth mostly below about 0.91 (no sharp cut-off); inconclusive = no clear call, values can overlap the other calls; inactive = mostly above about 0.92. The list shows a part of the results.

Test: chemical genetic growth profiling, strain panel (AID 1159580);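 note: tested at 20 µM; growth read once vehicle control cultures reached saturation at 30 °C; 1 = growth at the plate median or of vehicle wells; lower values mean less growth of the strain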
Settings: S. cerevisiae deletion strains, growth OD

Measured: normalized growth

CN1CC(CNC(=O)OCc2ccccc2)CC2c3cccc4c3c(cn4C)CC21 (stereo not drawn)
inactive: locus YAL013W, strain DEP1, active compounds read low 1.01 | locus YBR021W, strain FUR4, active compounds read low 1.02 | locus YBR229C, strain ROT2, active compounds read low 1 | locus YCL029C, strain bik1, active compounds read low 0.977 | locus YDL035C, strain GPR1, active compounds read low 1.04 | locus YDL074C, strain BRE1, active compounds read low 0.999 | locus YDL101C, strain DUN1, active compounds read low 0.978 | locus YDL185W, strain tfp1, active compounds read low 0.97 | locus YDL192W, strain arf1, active compounds read low 0.993 | locus YDR101C, strain arx1, active compounds read low 0.995 | locus YDR150W, strain NUM1, active compounds read low 0.994 | locus YDR162C, strain NBP2, active compounds read low 1.02 | locus YDR318W, strain mcm21, active compounds read low 0.985 | locus YDR388W, active compounds read low 0.987 | locus YDR502C, strain sam2, active compounds read low 0.941 | locus YEL061C, strain CIN8, active compounds read low 0.992 | locus YER110C, active compounds read low 0.972 | locus YER155C, strain BEM2, active compounds read low 0.991 | locus YER167W, strain BCK2, active compounds read low 1 | locus YGL078C, strain dbp3, active compounds read low 0.995 | locus YGL086W, strain mad1, active compounds read low 0.982 | locus YGL248W, strain PDE1, active compounds read low 0.989 | locus YGR078C, strain PAC10, active compounds read low 0.995 | locus YGR135W, strain pre9, active compounds read low 0.984 | locus YGR252W, strain gcn5, active compounds read low 1.04 | locus YHR030C, strain SLT2, active compounds read low 0.998 and 0.982 | locus YHR079C, strain IRE1 (second series), active compounds read low 0.965 | locus YHR079C, strain IRE1, active compounds read low 0.972 | locus YHR094C, strain hxt1, active compounds read low 0.988 | locus YHR129C, strain ARP1, active compounds read low 0.999 | locus YHR200W, strain rpn10, active compounds read low 0.985 | locus YIL066C, strain RNR3, active compounds read low 1.01 | locus YIL073C, strain SPO22, active compounds read low 0.911 | locus YIL125W, strain kgd1, active compounds read low 1 | locus YIR030C, strain dcg1, active compounds read low 0.986 | locus YJL095W, strain BCK1, active compounds read low 0.957 and 0.968 | locus YJL134W, strain LCB3, active compounds read low 0.995 | locus YJL168C, strain set2, active compounds read low 1 | locus YJL187C, strain SWE1 (second series), active compounds read low 0.973 | locus YJR043C, strain POL32, active compounds read low 1.07 | locus YJR066W, strain TOR1, active compounds read low 0.877 | locus YJR075W, strain HOC1, active compounds read low 0.981 | locus YKL009W, strain mrt4, active compounds read low 0.979 | locus YKL068W, active compounds read low 0.983 | locus YKL085W, strain MDH1 (second series), active compounds read low 0.975 | locus YKL085W, strain MDH1, active compounds read low 0.975 | locus YKR001C, strain vps1, active compounds read low 0.996 | locus YLR039C, strain RIC1, active compounds read low 0.988 | locus YLR058C, strain SHM2, active compounds read low 0.988 | locus YLR102C, strain apc9, active compounds read low 0.986 | locus YLR113W, strain HOG1, active compounds read low 1.03 | locus YLR262C, strain YPT6, active compounds read low 0.998 | locus YLR268W, strain sec22, active compounds read low 0.986 | locus YLR330W, strain CHS5, active compounds read low 0.993 | locus YLR342W, strain FKS1 (second series), active compounds read low 1.07 | locus YLR371W, strain rom2, active compounds read low 0.992 | locus YLR418C, strain cdc73, active compounds read low 1.01 | locus YML016C, strain PPZ1, active compounds read low 0.999 | locus YML032C, strain rad52, active compounds read low 0.998 | locus YML124C, strain tub3, active compounds read low 1 | locus YMR078C, strain ctf18, active compounds read low 0.983 | locus YMR223W, strain ubp8, active compounds read low 0.979 | locus YMR263W, strain SAP30, active compounds read low 0.979 | locus YMR307W, strain GAS1, active compounds read low 1.16 | locus YNL067W, strain RPL9B, active compounds read low 0.96 | locus YNL153C, strain GIM3, active compounds read low 0.981 | locus YNL183C, strain NPR1, active compounds read low 0.879 | locus YNL233W, strain BNI4, active compounds read low 0.986 | locus YNL250W, strain rad50, active compounds read low 0.971 | locus YNL271C, strain bni1, active compounds read low 0.992 | locus YNL298W, strain CLA4, active compounds read low 0.99 | locus YNL307C, strain MCK1, active compounds read low 0.985 | locus YNR052C, strain pop2, active compounds read low 0.975 | locus YOL012C, strain htz1 0.968 | locus YOL147C, strain pex11, active compounds read low 0.989 | locus YOR061W, strain CKA2, active compounds read low 0.994 | locus YOR069W, strain VPS5, active compounds read low 0.997 | locus YOR136W, strain idh2, active compounds read low 0.98 | locus YOR144C, strain elg1, active compounds read low 1.01 | locus YOR184W, strain ser1, active compounds read low 1 | locus YOR231W, strain MKK1, active compounds read low 0.991 | locus YOR316C, strain cot1, active compounds read low 0.979 | locus YPL256C, strain CLN2, active compounds read low 0.986 | locus YPR119W, strain clb2, active compounds read low 0.981 | locus YPR141C, strain kar3, active compounds read low 0.988 | locus YPR163C, strain tif3, active compounds read low 1 | locus YPR167C, strain met16, active compounds read low 0.991 | strain wtn01, active compounds read low 1.01
